Screen size: about 340,000 compounds; about 3,300 (0.97%) were called active. Only a selection was taken, and actives are over-represented in it overall. Unmarked numbers belong to inactive results.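 Rule for the calls: active = inhibition above the mean over all tested compounds plus 3 SD (cut at about 30% in these data); inactive = the rest.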
Each compound was assayed against Platelet-activating factor acetylhydrolase 2, cytoplasmic (Homo sapiens) (UniProt Q99487) (assay: inhibition of cytoplasmic PAF acetylhydrolase 2 – biochemical, fluorescence polarization, human, primary screen (AID 492956;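 note: inhibitors block probe labeling of enzyme so polarization drops; 0% = enzyme with DMSO and 100% = wells lacking PAFAH2 protein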)). Settings: recombinant PAFAH2, FP-rhodamine activity probe, at 3.39 µM, active compounds read high.

Q: Which inhibition does the source give for `Cc1cccc(N2C(=O)NC(=O)/C(=C\c3cnn(-c4ccccc4)c3)C2=O)c1` here?
A: 38.8% (active)

Q: `C[C@]12CCCCC1=CC(=O)C1C2CC[C@@]2(C)C1C[C@@H](F)[C@@H]2O` (stereo not given in full) was tested. Which inhibition did it give?
A: 2.89%

Q: For `COc1ccc(-n2c(-c3ccccc3)nc3ccccc3c2=O)cc1`, which inhibition is on record?
A: -4.87%

Q: With `O=C(CCNS(=O)(=O)c1ccccc1)Nc1ccc(Cl)cc1C(=O)c1ccccc1` as the compound, how does the inhibition read?
A: -0.4%

Q: How did the inhibition turn out when `Cc1c(C(=O)O)cccc1-n1c(C)cc(/C=C2\C(=O)NC(=O)N(c3ccc4c(c3)OCO4)C2=O)c1C` was run?
A: 14.2%

Q: How did the inhibition turn out when `N=c1ccccn1Cc1ccccc1` was run?
A: 1.19%

Q: `CC12CCC(O)CC1CCC1C2CCC2(C)C(C(=O)CC(O)C(F)(F)F)CCC12` (stereo not given) was tested. Which inhibition did it give?
A: 2.7%

Q: For `Cc1ccnc(-n2c(C)cc(/C=C3\C(=O)NC(=S)N(C)C3=O)c2C)c1`, which inhibition is on record?
A: -2.99%

Q: `O=C1NC(=O)N(c2ccc(F)cc2)C(=O)/C1=C/c1ccc2c(c1)CCCN2Cc1ccccc1` was tested. Which inhibition did it give?
A: 6.73%

Q: `CN1CCN(C(=S)SCC(=O)Nc2ccc(Cl)cc2C(=O)c2ccccc2)CC1` was tested. Which inhibition did it give?
A: 5.69%

Q: With `O=C(Cn1c(=O)n(CC2CS2)c2ccccc21)N1CCCCC1` (stereo not given) as the compound, how does the inhibition read?
A: -1.23%

Q: With `CC(Cc1cccs1)NCc1ccc(Cl)cc1` (stereo not given) as the compound, how does the inhibition read?
A: 4.46%

Q: How did the inhibition turn out when `COc1ccc(N2C(=O)/C(=C/c3ccco3)C(=O)NC2=S)cc1` was run?
A: 59.1% (active)

Q: With `COc1ccc(C(=O)C2CCCN(Cc3ccc(C)s3)C2)cc1OC` (stereo not given) as the compound, how does the inhibition read?
A: 1.55%

Q: With `CC12CCC3C(CCC4CC(=O)CCC43C)C1CC(=NO)C2=O` (stereo not given) as the compound, how does the inhibition read?
A: 5.08%

Q: `C=CCN1C(=O)NC(=O)/C(=C/c2ccc(OCC(=O)Nc3ccc(C)cc3)cc2)C1=O` was tested. Which inhibition did it give?
A: 5.48%

Q: Which inhibition does the source give for `CCN1CCN(c2nc3c(c(=O)[nH]2)CCC3)CC1` here?
A: 1.82%

Q: For `NCCc1ccc(S(=O)(=O)F)cc1`, which inhibition is on record?
A: 86% (active)

Q: With `O=C(COC(=O)c1ccccc1)Nc1ccc(Cl)cc1C(=O)c1ccccc1` as the compound, how does the inhibition read?
A: 45% (active)

Q: Which inhibition does the source give for `CC(C)CN1CCN(Cc2ccccc2C(F)(F)F)CC1CCO` (stereo not given) here?
A: 4.28%

Q: `Cc1ccc(S(=O)(=O)N(C)c2ccc(C(=O)NCC3(N(C)C)CCCCC3)cc2)cc1` was tested. Which inhibition did it give?
A: -2.88%

Q: Which inhibition does the source give for `CCN1CCN(c2ccc([N+](=O)[O-])cc2C#N)CC1` here?
A: 9.87%

Q: Which inhibition does the source give for `COc1cccc(N2C(=O)NC(=O)/C(=C\c3cn(C)c4ccccc34)C2=O)c1` here?
A: 53% (active)

Q: Which inhibition does the source give for `CC(C)c1ccc(-n2c(O)c(/C=N/N3CCOCC3)c(=O)[nH]c2=S)cc1` here?
A: -8.3%

Q: `CCN(CC)C(=O)Oc1ccc(NC(=O)N2CCOCC2)cc1` was tested. Which inhibition did it give?
A: 6.33%

Q: Which inhibition does the source give for `COc1ccccc1N=C1SCCCN1C` here?
A: 5.93%

Q: With `CCc1nc2ccccc2c(=O)n1-c1cccc(OC)c1` as the compound, how does the inhibition read?
A: 0.9%

Q: How did the inhibition turn out when `O=C1NC(=O)N(c2ccccc2)C(=O)/C1=C/c1ccc([N+](=O)[O-])s1` was run?
A: 38.4% (active)

Q: How did the inhibition turn out when `COc1ccc2[nH]c3c(c2c1)CCN[C@H]3C` was run?
A: -4.46%

Q: Which inhibition does the source give for `O=C(N/N=C/c1c(O)n(C2CC2)c(=S)[nH]c1=O)c1ccccc1Cl` here?
A: -27.8%

Reference: PubChem BioAssay AID492956 (The Scripps Research Institute Molecular Screening Center, 2010)
